The record followed here is PubChem BioAssay (Tox21).

Assay [1] in a line: qHTS assay to identify small molecule antagonists of the estrogen related receptor signaling pathway with the pleiotropic PPARgamma coactivator (PGC) from Tox21 10K library - cell viability counter screen (AID 1224840; active means well fitted cell-killing curve with a large enough effect in the repeat runs, not every such curve was filed as active; further: nearly all actives have a fitted effect of over 40% in size). In outline: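 Viability counter screen, PGC/ERR cells: 17.5 h compound exposure at 37 C, CellTiter-Fluor fluorescence endpoint.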
(qHTS replaces the single test concentration by a dilution series.)

For assay [2], the target named is Thyrotropin receptor (Homo sapiens) (UniProt P16473). Kind of assay: qHTS assay to identify small molecule agonists of the thyroid stimulating hormone receptor (TSHR) signaling pathway (AID 1224843; calls by dose curve; further: nearly all actives have a fitted effect of over 45% in size). In a few lines:
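HEK293/TSHR, 800 cells/well; cpd 30 min RT; add cAMP-d2 + anti-cAMP-cryptate, 1 h RT; fluorescence read on plate reader. 15-pt titration, n=3.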

The nature of assay [3]: qHTS assay to identify small molecule agonists of the hypoxia (HIF-1) signaling pathway - cell viability counter screen (AID 1224844; calls by dose curve; further: nearly all actives have a fitted effect of over 50% in size). In a few lines: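 Same wells as the HIF-1 reporter screen; ME-180 cells carrying HRE-bla, 17 hr treatment at 37C; CellTiter-Glo luminescence read after 30 min at room temperature.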
Assay [4] can be described thus: qHTS assay to identify small molecule agonists of H2AX (AID 1224845; active means well fitted activation curve with a large enough effect in the signal ratio in the repeat runs, not every such curve was filed as active; the % refers to the signal ratio). In outline:
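Wild-type CHO-K1 cells, plated overnight, exposed 3hr at 37C to 15 concentrations (0.76% DMSO final). Lysed, then HTRF anti-pH2AX (S139) cryptate and anti-H2AX-d2 antibodies, 24 hr room temperature; 665/620 nm emission read.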

The nature of assay [5]: qHTS assay to identify small molecule agonists of the hypoxia (HIF-1) signaling pathway (AID 1224846; active means well fitted activation curve with a large enough effect in the signal ratio in the repeat runs, not every such curve was filed as active; the % refers to the signal ratio). In outline: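 In ME-180 cells bearing an HRE-bla construct, 17 h treatment with DMSO-dissolved compounds at 37C was followed by CCF4-AM loading to quantify reporter induction.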
Assay [6] is described as follows: qHTS assay to identify small molecule agonists of H2AX - cell viability counter screen (AID 1224847; calls by dose curve; further: top concentration of the series differs between compounds; nearly all actives have a fitted effect of over 30% in size). In outline:
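Cytotoxicity counter screen in wild-type CHO-K1 cells: a 3 hr compound treatment at 37C across 15 concentrations, followed by CellTiter-Glo luminescence to gauge viable cells.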

Assay [7] is described as follows: qHTS RealTime-Glo MT Cell Viability Assay in HepG2 cells - 24 hour (AID 1224867). Further: nearly all actives have a fitted effect of over 50% in size. In outline:
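Compound treatment began 5 h after plating HepG2 cells (600/well) with NanoLuc luciferase and prosubstrate. Plates stayed at 37 C for 40 h; luminescence was captured at six time points, 0 h through 40 h.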

Assay [8] can be described thus: A CellTox Green Cytotoxicity Assay to monitor cytotoxicity in HEK293 cells - 0 hour (AID 1224869). Further: nearly all actives have a fitted effect of over 50% in size. In a few lines: (§1)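 Homogeneous no-lysis format: HEK293 cell suspension mixed with CellTox Green reagent, seeded, incubated 5 h at 37 C/5% CO2, then dosed by pintool with compound in DMSO.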
Assay [9] in a line: qHTS RealTime-Glo MT Cell Viability Assay in HepG2 cells - 40 hour (AID 1224870). Further: nearly all actives have a fitted effect of over 50% in size. Further: potency means the concentration at half of the fitted maximal effect. In a few lines:
(§2)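 HepG2 cells (600/well) mixed with RealTime-Glo MT reagent, settled 5 h at 37 C/5% CO2 before compound addition. Nonlytic NanoLuc luminescence from viable-cell prosubstrate reduction read repeatedly during 40 h treatment at 37 C.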

A short description of assay [10]: A CellTox Green Cytotoxicity Assay to monitor cytotoxicity in HEK293 cells - 40 hour (AID 1224871). Further: nearly all actives have a fitted effect of over 45% in size. In a few lines:
as §1

Assay [11] in a line: qHTS RealTime-Glo MT Cell Viability Assay in HEK293 cells - 16 hour (AID 1224872). In a few lines:
(§3)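 Quantitative high-throughput screen of the Tox21 10K library in HEK293: cells and RealTime-Glo reagents plated together, compound added at 5 h, luminescence monitored through 40 h at 37 C.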

Assay [12] can be described thus: qHTS RealTime-Glo MT Cell Viability Assay in HEK293 cells - 40 hour (AID 1224874). Further: nearly all actives have a fitted effect of over 50% in size. The note with it: RealTime-Glo luminescence; max response: stronger effect = lower value. In outline:
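Measured as luminescence from the same continuously cultured HEK293 wells at successive time points (0, 8, 16, 24, 32, 40 h) after compound addition. Reagent present from seeding; dosing at 5 h; incubation 37 C.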

Assay [13] is described as follows: A CellTox Green Cytotoxicity Assay to monitor cytotoxicity in HepG2 cells - 16 hour (AID 1224876). Further: nearly all actives have a fitted effect of over 45% in size. In outline:
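Fluorescent DNA-binding dye, 600 HepG2 cells/well, 5 h preincubation then compound in DMSO; same plates read at 0–40 h, 37 C.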

A short description of assay [14]: qHTS RealTime-Glo MT Cell Viability Assay in HEK293 cells - 32 hour (AID 1224868). In a few lines:
as §3

Assay [15] is described as follows: qHTS RealTime-Glo MT Cell Viability Assay in HepG2 cells - 8 hour (AID 1224873). Further: nearly all actives have a fitted effect of over 55% in size. In a few lines: as §2
The nature of assay [16]: A CellTox Green Cytotoxicity Assay to monitor cytotoxicity in HEK293 cells - 24 hour (AID 1224875). Further: series mostly up to about 77 µM; nearly all actives have a fitted effect of over 45% in size. In outline: as §1

Values without a mark were called inactive. Records with an inconclusive call do not appear. Active and inactive are the calls of the source. Unless noted, the call rests on the fitted dose curve; in most records, active means well fitted curve in the direction sought with a large enough effect in the repeat runs; inconclusive means weak or mixed curves; inactive means no such curve, though single readings can be large; an effect the other way counts as inactive or inconclusive.
On the % scale 0 is the no-effect control and ±100 the full control effect.

Sequence of Thyrotropin receptor (Homo sapiens) (P16473 whole entry, looked up): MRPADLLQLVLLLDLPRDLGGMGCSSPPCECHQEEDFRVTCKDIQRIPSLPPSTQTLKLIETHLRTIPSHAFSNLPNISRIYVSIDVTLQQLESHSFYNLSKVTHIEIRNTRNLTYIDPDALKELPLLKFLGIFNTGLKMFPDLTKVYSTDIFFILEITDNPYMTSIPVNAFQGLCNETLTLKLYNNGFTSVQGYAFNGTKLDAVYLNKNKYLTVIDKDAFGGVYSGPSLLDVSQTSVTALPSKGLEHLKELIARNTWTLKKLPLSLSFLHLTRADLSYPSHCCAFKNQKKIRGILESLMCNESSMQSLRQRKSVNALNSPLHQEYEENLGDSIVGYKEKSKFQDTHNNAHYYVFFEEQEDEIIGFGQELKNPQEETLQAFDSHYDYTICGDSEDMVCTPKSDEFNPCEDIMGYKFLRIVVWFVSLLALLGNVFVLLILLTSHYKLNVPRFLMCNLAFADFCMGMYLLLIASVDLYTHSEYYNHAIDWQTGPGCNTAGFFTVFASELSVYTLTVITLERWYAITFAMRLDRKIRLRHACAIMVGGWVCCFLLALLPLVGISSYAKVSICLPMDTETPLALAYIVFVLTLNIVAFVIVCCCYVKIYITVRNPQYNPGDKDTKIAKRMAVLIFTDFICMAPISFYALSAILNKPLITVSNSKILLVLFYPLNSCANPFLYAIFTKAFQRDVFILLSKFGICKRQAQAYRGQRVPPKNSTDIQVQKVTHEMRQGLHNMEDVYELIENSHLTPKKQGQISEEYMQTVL

Turning to `NCc1ccco1`, the Potency entry in assay [1], in [2], in assay [3], in assay [4], in [5] and in assay [6] was “inactive” throughout. Moreover, the Potency result in [7], in assay [8], in assay [9], in assay [10], in assay [11] and in assay [13] was “inactive” each time. Further, the max response in [12] was 18.6%.
On to `Cc1cccc(C)c1C`, for which the Potency entry in assay [1], in [2], in assay [3], in assay [4], in assay [5] and in assay [6] was “inactive” each time. The Potency entry in [7], in [14], in assay [8], in assay [9], in assay [11] and in [15] was “inactive” throughout. The Potency entry in assay [16] and in assay [13] was “inactive” throughout. The max response in assay [12] is 4%.
As for `CN1CCN(C)CC1`, the Potency entry in assay [1], in assay [2], in assay [3], in [4], in [5] and in assay [6] was “inactive” in each case. Besides, the Potency result in assay [7], in assay [14], in assay [8], in [9], in assay [10] and in assay [11] was “inactive” each time. Moreover, the Potency entry in assay [15], in assay [16] and in assay [13] was “inactive” each time. In addition, in assay [12], the max response is 7.77%.
As to `COc1cc2ncnc(Nc3cccc(Cl)c3)c2cc1OC`, in assay [1], the viability change, negative = cytotoxic is -14.4% [at 19 µM]. Also, the activation is -0.89% [at 19 µM] in assay [2] and 0.103% [at 15.8 µM] in [5]. Further, the figures for the activity change, negative = cytotoxicity in [3], in assay [6] and in assay [7] were -10.3% [at 15.8 µM], 1.51% [at 31.6 µM] and -0.467% [at 15.8 µM], respectively. The activation (H2AX phosphorylation) in assay [4] is 1.29% [at 31.6 µM]. The activity change, negative = cytotoxic in [14] is 0.667% [at 15.8 µM]; in [9], 25.7% [at 15.8 µM]. Besides, in [8], the cytotoxicity is -7.5% [at 15.8 µM]. Also, the cytotoxicity increase in [10] is -0.731% [at 15.8 µM]; in assay [13] it was -17.7% [at 15.8 µM]. Besides, the max response in assay [12] was -0.219%. Besides, the activity change in [16] was -0.939% [at 15.8 µM, stronger effect = higher value].
Turning to `C=C(C)C1CCC(C)CC1O` (stereo not drawn), the Potency result in [1], in [2], in [3], in assay [4], in assay [5] and in assay [6] was “inactive” throughout. The Potency result in [7], in [14], in [8], in [9], in assay [10] and in [11] was “inactive” each time. In addition, the Potency entry in [15], in [16] and in [13] was “inactive” in each case. Further, the max response in assay [12] was 5.16%.
Consider `C1=CCCC1`, for which the Potency entry in [1], in [2], in assay [3], in assay [4], in [5] and in assay [6] was “inactive” each time. The Potency result in [7], in assay [9] and in assay [13] was “inactive” throughout.
On to `CC1(C)[C@H](C(=O)OCc2cccc(Oc3ccccc3)c2)[C@@H]1C=C(Cl)Cl`, for which the Potency entry in [1], in assay [2], in assay [3], in [4], in assay [5] and in assay [6] was “inactive” each time. The Potency entry in assay [7], in assay [14], in assay [8], in [9], in [15] and in [16] was “inactive” throughout. Moreover, the Potency result in [13] was “inactive”. Also, the max response in assay [12] is 4.05%.
On to `C=COCCCC`, for which the Potency result in assay [1], in assay [2], in assay [3], in [4], in assay [5] and in [6] was “inactive” in each case. In addition, the Potency entry in [7], in assay [8], in [9], in assay [10], in assay [16] and in [13] was “inactive” each time.
On to `C=CC(=O)OCCOC1C2CCC1C1CC=CC12` (stereo not drawn), for which the viability change, negative = cytotoxic was -0.314% [at 19 µM] in assay [1] and 0.124% [at 15.8 µM] in [15]. The activation in assay [2] is -1.28% [at 19 µM]; in [5], 0.329% [at 15.8 µM]. For the same compound, the activity change, negative = cytotoxicity in [3] is 4.59% [at 15.8 µM]; in [6], 1.49% [at 31.6 µM]; in assay [7], 3.51% [at 15.8 µM]; in assay [11] it was -2.12% [at 15.8 µM]. Moreover, in [4], the activation (H2AX phosphorylation) is -0.772% [at 31.6 µM]. Moreover, the activity change, negative = cytotoxic in assay [14] was 0.499% [at 15.8 µM]; in assay [9], 5.7% [at 15.8 µM]. Further, the cytotoxicity in [8] is -3.9% [at 15.8 µM]. Moreover, the max response in assay [12] was 6.38%. In addition, in [16], the activity change was 0.179% [at 15.8 µM, stronger effect = higher value]. In assay [13], the cytotoxicity increase is -1.04% [at 15.8 µM].
As to `[Cl][Dy]([Cl])[Cl]`, the Potency result in [1], in [2], in assay [3], in assay [4], in assay [5] and in assay [6] was “inactive” throughout. Further, the Potency result in assay [7], in assay [14], in [8], in [9], in [15] and in [16] was “inactive” each time. The Potency result in assay [13] is “inactive”. Also, in assay [12], the max response was -3.97%.
In the case of `O=c1cc[nH]cc1`, the Potency result in assay [1], in [2], in [3], in assay [4], in [5] and in assay [6] was “inactive” in each case. The Potency entry in assay [7], in [14], in [8], in assay [9], in assay [10] and in assay [16] was “inactive” in each case. Further, the Potency entry in assay [13] is “inactive”. For the same compound, the max response in assay [12] was 1.32%.
On to `O=C1OCc2ccccc21`, for which the Potency result in assay [1], in assay [2], in [3], in [4], in assay [5] and in assay [6] was “inactive” throughout. In addition, the Potency result in assay [7], in assay [14], in [8], in assay [9], in assay [11] and in [16] was “inactive” in each case. In addition, the Potency result in assay [13] was “inactive”. Moreover, the max response in assay [12] is 15.2%.
As for `CCOC=C(C(=O)OCC)C(=O)OCC`, the Potency result in assay [1], in assay [2], in [3], in assay [4], in assay [5] and in assay [6] was “inactive” in each case. In addition, the Potency entry in [7], in [14], in assay [8], in assay [9], in [10] and in assay [11] was “inactive” throughout. For the same compound, the Potency entry in assay [15], in assay [16] and in [13] was “inactive” each time. Also, the max response in assay [12] was -0.307%.
For `COc1cc(C(C)C)ccc1C`, the viability change, negative = cytotoxic was -28.8% [at 19 µM] in assay [1] and -7.86% [at 15.8 µM] in [15]. The values for the activation in assay [2] and in assay [5] were 6.84% [at 19 µM] and -0.0499% [at 15.8 µM], respectively. In addition, the activity change, negative = cytotoxicity in assay [3] is 21.3% [at 15.8 µM]; in [6], 1.56% [at 31.6 µM]; in [7], 0.531% [at 15.8 µM]. Moreover, the activation (H2AX phosphorylation) in [4] was 0.221% [at 31.6 µM]. Moreover, the values for the activity change, negative = cytotoxic in assay [14] and in assay [9] were 4.56% [at 15.8 µM] and 19.4% [at 15.8 µM], respectively. Also, the cytotoxicity in assay [8] is -0.495% [at 15.8 µM]. In addition, the cytotoxicity increase was -5.42% [at 15.8 µM] in assay [10] and -12.9% [at 15.8 µM] in [13]. The max response in [12] is -0.423%. The activity change in assay [16] is -1.5% [at 15.8 µM, stronger effect = higher value].
As for `O=C(CCN1CCC(c2ccccc2)C1)c1ccc2c(c1)OCCO2` (stereo not drawn), the Potency result in [1], in assay [2], in assay [8], in assay [16] and in [13] was “inactive” each time. Moreover, in [9], the Potency was 21.3 µM (active).
